# Screens deposited in PubChem BioAssay by Broad Institute.
# The full list was thinned out, with hits kept by preference.
# Tg IFNy HTS: inhibitors of Toxoplasma gondii growth with IFN-gamma | Toxoplasma gondii growth in IFN-gamma-treated host cells; stronger effect = lower value | activity change, negative = inhibition, % (no concentration beside the values) | actives 3.8% (n = 69,000) | AID 1259416; in the data active = activity change below about -70%, passing the limit was not always enough;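 note: host cells are HeLa cells infected with Toxoplasma gondii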
# A number is an active result; . = inactive; ! = repeats disagree.
SMILES,Tg IFNy HTS
COc1ccccc1CC(C)NC(=O)CC1C(=O)N(C)c2ccccc21 (centres undefined),.
COc1ccc(-c2noc(C3CCCN3C(=O)c3sc(C)nc3C)n2)cc1 (centres undefined),.
O=C(Nc1ccccc1)Nc1ccc(-n2ccc(C(F)(F)F)n2)cc1,-81
CSc1cccc(NC(=O)CN2C(=O)CCc3cc(S(=O)(=O)N4CCCCC4C)ccc32)c1 (centres undefined),-86
Nc1ccc(N)c(C(=O)O)c1,.
COC(=O)/C=c1\sc2nc(N)nn2c1=O,.
Nc1nc(CCC(=O)N2CCCC(N3CCC(CO)CC3)C2)cs1 (centres undefined),.
O=S(=O)(O)c1cc(I)c(O)c2ncccc12,.
CN(CCOc1ccc(CC(Nc2ccccc2C(=O)c2ccccc2)C(=O)O)cc1)c1ccccn1 (centres undefined),.
COc1ccc(CCC(=O)N2CCC3(CC2)Nc2ccc(Cl)cc2-n2cccc23)cc1,-97.1
COc1ccc(-c2nc3c(s2)CN(S(=O)(=O)c2ccc(NC(C)=O)cc2)CC3)cc1,.
COc1cc(Nc2nc(SCc3ccc(C(C)(C)C)cc3)nc3ccccc23)cc(OC)c1,.
O=C(c1cccs1)n1ccc(-c2nc3ccccc3s2)n1,.
CCC1CCCCN1C(=O)CCNc1c(-c2cccc(OC)c2)nc2cnccn12 (centres undefined),.
COCC(=O)N1CCc2c([nH]c3ccccc23)C1c1ccc(SC)cc1 (centres undefined),.
CCc1ccc2oc(=O)cc(CN3CCN(Cc4nc(-c5cccc(Cl)c5)oc4C)CC3)c2c1,.
C/C=C/C(=O)Nc1ccccc1-c1ccc(-c2ccn[nH]2)cc1,-93
COc1cccc(C(=O)NCCc2sc(-c3ccc(F)cc3)nc2C)c1OC,.
Cc1cccc(N2CC[C@@H]3[C@H]2CCN3S(C)(=O)=O)n1,.
Cn1cc(-c2cnc(-c3ccccc3)nc2)cc1C(=O)NCCC#N,.
Cc1cc(C)n(S(=O)(=O)c2ccccc2)n1,.
CCn1nc(C)c(CN(CCOC)c2ncnc3oc(C)nc23)c1C,.
N#Cc1cnc(Sc2nnc(-c3ccc(Cl)cc3)n2Cc2ccccc2)nc1N,.
C[C@]12CCc3occc3C1CC[C@@]13C[C@@H](CCC12)[C@@](O)(CO)C3 (some centres undefined),.
O=C(NCc1cccc(O)c1)Nc1nc(-c2ccncc2)cs1,-74
SMILES,Tg IFNy HTS
Cc1occc1C(=O)N1C[C@H]2OC(=O)N(CCc3cccc(Cl)c3)[C@H]2C1,.
O=C(O)c1ccc(Oc2ncccn2)cc1,.
Cc1n[nH]c(C)c1C(=O)N1CCC(c2n[nH]c(=O)n2-c2ccccc2)CC1,.
Cc1nn(C)cc1C(=O)N1CCCCC1c1ncccc1C(=O)NCc1ccccc1 (centres undefined),.
Cc1cccc(-c2nnc(-c3nc(NCc4ccccc4C)c4ccccc4n3)o2)c1,-91
CCOC(CN1CCN(CC(C)C(=O)c2ccccc2)CC1)c1ccccc1 (centres undefined),.
O=c1[nH]c2cc(Cl)c(Cl)cc2[nH]c1=O,-72.1
S=C(CCC(=S)Nc1ccc(Cl)cc1)Nc1ccc(Cl)cc1,.
C[C@H]1CCCCO[C@H](CN(C)Cc2ccncc2)[C@@H](C)CN([C@@H](C)CO)C(=O)c2cc(NS(=O)(=O)c3ccc(Cl)cc3)ccc2O1,.
Clc1ccc(-c2nnc(Cc3csc(-c4cccs4)n3)o2)cc1,.
C=C1/C(=C\C=C2/CCC[C@]3(C)[C@@H]([C@H](C)CCCC(O)(C(F)(F)F)C(F)(F)F)CC[C@@H]23)C[C@@H](O)C[C@@H]1O,.
COc1cccc(CC2(CO)CCN(c3ncccn3)CC2)c1,.
CC1CCN(c2ncnc3c2cnn3CC(=O)Nc2ccccc2F)CC1,.
CCOC1C2CCC1N(C(=O)N(C)C)CCO2 (centres undefined),.
CCCCOc1c(C(=O)c2c(F)cc(C)cc2F)cnc2n[nH]cc12,-92
Cc1cccc(-c2nc(Cn3nnc(C(=O)NCc4cccc(Br)c4)c3C)c(C)o2)c1,-98
O=C(Cn1ncc2c(N3CCOCC3)ncnc21)NC1CCCCCC1,.
Cc1cc(CC(C)CC(C)(C)C)n(O)c(=O)c1 (centres undefined),.
CCCCN(Cc1ccc(C(=O)NO)cc1)C(=O)Nc1ccccc1,-85
CN1C[C@@H]2CN(C(=O)C3CC3)C[C@@H]2c2ccccc21,.
O=C(N/N=C/c1ccc([N+](=O)[O-])o1)c1ccc(O)cc1,-81!
C[C@@H]1[C@@H](C(=O)NCc2ccc(F)cc2)CC=CCN1Cc1cccc2c1OCO2,.
COCC1CCCN(C(=O)c2ccc(-c3cccnc3)nc2)C1 (centres undefined),.
CCc1ccc(-c2noc(-c3c(O)c4ccccc4n(C)c3=O)n2)cc1,.
O=C(Cc1ccc2c(c1)CCC2)NCCN1CCC(O)(c2ccc(F)cc2)CC1,-76
SMILES,Tg IFNy HTS
CCN1C(=O)N(CC(N)=O)C(=O)C12CCN(Cc1cccc(-c3ccccc3C)c1)CC2,.
C[C@@H]1CN([C@@H](C)CO)C(=O)c2ccccc2-c2ccccc2CO[C@@H]1CN(C)C(=O)Nc1ccc(-c2ccccc2)cc1,.
Cc1nc(CN2CC3(CCN(CC4CC4)CC3)OCC2=O)cs1,.
Clc1ccc(-c2nnc(-c3nc(NCc4ccccc4)c4ccccc4n3)o2)cc1,.
C=CC(=O)N1CCC2(CCC(=O)N2CCN2CCCC2)CC1,.
NCC1Cc2cc(-c3ccc(Cn4ccnc4)cc3)cc(F)c2O1 (centres undefined),.
CCNc1nc(OC)nc(SCC(=O)OC)n1,.
CCC(=O)c1cn(S(=O)(=O)c2ccc(C)cc2)c2ccccc12,-101
COc1ccc(-c2cnc(NC(=O)c3ccnn3C(C)C)n2C)cc1,.
Cc1nnc(-c2ccccc2-c2ccc(-c3ccn[nH]3)cc2)o1,.
Cn1c(=O)n(C)c2cc(NC(=O)CSc3ncc(C#N)c(N)n3)ccc21,.
O=C(NCc1cn2ccsc2n1)c1ccccc1C1CCNC1 (centres undefined),.
CCc1ccc(CNC(=O)Cn2ncc3c(N4CCOCC4)ncnc32)cc1,.
O=C(O)c1ccc2nc3c(nc2c1)-c1cccc2cccc-3c12,-110
CN(C)c1ccc(NC(=O)c2cccs2)cc1,.
COc1ccc(NC(=O)Nc2ccc(-c3nc(-c4cc(C)ccc4C)co3)cc2)c(OC)c1,.
COC(=O)C(Cc1csc2ccc(Cl)cc12)NC(=O)c1ccc(C(F)(F)F)cc1 (centres undefined),.
Cc1nc(CCNC(=O)[C@H]2CCCN2C(=O)c2cccc(Br)c2)cs1,.
CS(=O)(=O)N1CCOC2(COCCN(c3cncnc3)C2)C1 (centres undefined),.
O=C(NCc1cccc(F)c1)c1cc2c(s1)CCN2C(=O)c1ccccc1,-82
Cc1ccccc1-c1cc(N2CCN(C)CC2)ncc1N(C)C(=O)C(C)(C)c1cc(C(F)(F)F)cc(C(F)(F)F)c1,-73
S=C(NCc1ccccc1)NCc1cccc(CNC(=S)NCc2ccccc2)c1,.
COc1cccc(CNC(=O)c2cc3c(s2)CCN3C(=O)CN(C)C)c1,.
Cc1ccc(S(=O)(=O)NCCc2csc(-c3ccc(Cl)cc3)n2)cc1,.
c1ccc(CNc2cc(-c3nccc4occc34)c3cc[nH]c3n2)nc1,.
